# Bioassay records (PubChem)
# HttQ103 aggreg = qHTS Multiplex Assay to Identify Dual Action Probes in a Cell Model of Huntington: Aggregate Formation (GFP) | PC12 HttQ103-GFP aggregates, Acumen cytometry, 40 h | Potency, µM (top dose mostly 46.1 µM), inactives show top-dose activity change, negative = inhibition, usual class: inhibitors | 1.1% of 220,000 active; active = well fitted curve in the direction sought with a large enough effect; inconclusive = small, poorly fitted or top-dose-only effect, or another doubt; inactive = no such curve, though single readings can be large; an effect the other way counts as inactive or inconclusive; note: potency is the fitted concentration of half-maximal effect; % is set by controls: 0 for no effect and ±100 for the full control effect; nearly all actives have a fitted effect of over 60% in size
#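 Compounds (qHTS titration) were added to PC12 cells expressing an ecdysone-driven HTT exon 1 Q103–GFP fusion after induction with 100 nM tebufenozide. Aggregate formation was measured as GFP objects in cell lysates.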
# HPGD block = qHTS Assay for Inhibitors of HPGD (15-Hydroxyprostaglandin Dehydrogenase) | 15-hydroxyprostaglandin dehydrogenase [NAD(+)] (Homo sapiens), P15428 | Potency, µM, inactives show at the top dose activity change, negative = inhibition, hits mostly inhibitors | 4.3% of 150,000 active | purified HPGD, NADH fluorescence kinetic, PGE2 substrate; note: potency is the fitted concentration of half-maximal effect; % is set by controls: 0 for no effect and ±100 for the full control effect
# Target sequence (P15428 whole entry, looked up): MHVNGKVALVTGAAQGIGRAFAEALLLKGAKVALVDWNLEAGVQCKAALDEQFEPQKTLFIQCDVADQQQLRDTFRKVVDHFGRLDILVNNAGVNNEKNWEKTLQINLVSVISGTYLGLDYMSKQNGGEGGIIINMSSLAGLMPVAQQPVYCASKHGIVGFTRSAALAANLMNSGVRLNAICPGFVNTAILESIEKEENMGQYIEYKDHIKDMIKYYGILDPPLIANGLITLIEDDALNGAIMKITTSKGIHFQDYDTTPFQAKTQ
#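 20 nM HPGD preincubated 15 min at room temperature with compound in 50 mM Tris-HCl pH 8, 0.01% Tween 20. Started with 1 mM NAD+ and 30 uM prostaglandin E2; NADH fluorescence (360/450 nm) read 5 times over 30-s intervals, last minus first.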
# KDM4E inh = qHTS Assay for Inhibitors of Human Jumonji Domain Containing 2E (JMJD2E) | JMJD2E catalytic domain, FDH-coupled NADH fluorescence (FDH is formaldehyde dehydrogenase) | Potency, µM (highest dose often 57.1 µM), for the others: at the top dose activity change, negative = inhibition, hits mostly inhibitors | 1.6% of 230,000 active | AID 2147, 2009;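 note: potency is the fitted concentration of half-maximal effect; 0% = wells with enzyme and -100% = buffer wells without enzyme; nearly all actives have a fitted effect of over 50% in size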
# Target sequence (B2RXH2 1-337 limits assumed): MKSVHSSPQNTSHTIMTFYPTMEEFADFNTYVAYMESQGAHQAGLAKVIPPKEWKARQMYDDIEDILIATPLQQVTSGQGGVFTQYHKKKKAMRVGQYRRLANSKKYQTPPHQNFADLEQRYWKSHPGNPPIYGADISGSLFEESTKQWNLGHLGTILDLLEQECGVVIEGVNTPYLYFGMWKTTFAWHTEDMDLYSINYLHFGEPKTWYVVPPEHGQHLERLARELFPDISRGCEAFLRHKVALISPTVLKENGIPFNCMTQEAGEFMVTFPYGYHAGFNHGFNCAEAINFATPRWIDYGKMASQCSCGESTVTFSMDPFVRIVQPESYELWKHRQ
# HTT cytoprotect = qHTS Multiplex Assay to Identify Dual Action Probes in a Cell Model of Huntington: Cytoprotection (ATP); 0.14% of 230,000 active; Potency, µM (titrated, usually from 56.4 µM), inactives show cytoprotection (ATP increase), usual class: activators; AID 1471, 2008; PC12 HTT-Q103 induced, cytoprotection, ATP luminescence, 40 h; active = well fitted curve in the direction sought with a large enough effect; inconclusive = small, poorly fitted or top-dose-only effect, or another doubt; inactive = no such curve, though single readings can be large; an effect the other way counts as inactive or inconclusive; note: potency is the fitted concentration of half-maximal effect; % of control where 0% means no effect; nearly all actives have a fitted effect of over 45% in size
#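 Rat PC12, Q103 Htt exon1-GFP fusion, ecdysone promoter; tebufenozide inducer 100 nM final; compound titration; qHTS, 1500 cells/well; ATPlite luminescent read.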
# CBFb-RUNX1 inh = qHTS Assay for Compounds Blocking the Interaction Between CBF-beta and RUNX1 for the Treatment of Acute Myeloid Leukemia; 230,000 tested, under 10 active; AID 1477, 2009; AlphaScreen CBFb-His/RUNX1-biotin binding, biochemical; Potency, µM (doses to about 59.8 µM), for the others: at the top dose activity, negative = inhibition, most hits filed as inhibitors; active = well fitted curve in the direction sought with a large enough effect; inconclusive = small, poorly fitted or top-dose-only effect, or another doubt; inactive = no such curve, though single readings can be large; an effect the other way counts as inactive or inconclusive; note: % of control where 0% means no effect
#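 CBFb-His/RUNX1-biotin, 30 nM each, preincubated 20 min RT; compound 15 min RT; Ni + streptavidin beads 50 ng each, 90 min RT; AlphaScreen read.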
# ALDH1A1 inh = qHTS Assay for Inhibitors of Aldehyde Dehydrogenase 1 (ALDH1A1). AID 1030, 2008. Potency, µM (titrated, usually from 75.3 µM), for inactives: top-dose activity, negative = inhibition, actives largely listed as inhibitors. 7.3% of 220,000 active. Purified ALDH1A1, NADH fluorescence, propionaldehyde substrate;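 note: potency is the fitted concentration of half-maximal effect; plate controls were no enzyme wells and a reference inhibitor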
# * = called active by the depositor; ? = inconclusive; / = no result given; [ ] = another dose, or the depositor's remark. A selection: hits, their analogues and other compounds. The true share with any hit is near 9.8%. Unless noted, calls come from the whole dose curve; as a rule, active = well fitted inhibition curve with a large enough effect (not every such curve was filed as active); inconclusive = small, poorly fitted or top-dose-only effect, or another doubt; inactive = no such curve, though single readings can be large or run the other way.
SMILES,HttQ103 aggreg,HPGD block,KDM4E inh,HTT cytoprotect,CBFb-RUNX1 inh,ALDH1A1 inh
Cc1onc(-c2ccccc2)c1C(=O)N1CCCSC1=Nc1ccccc1,?,-20%,1%,2%[10 µM],20%,11µM*
COC(=O)c1ccccc1NC(=O)CSc1ncn[nH]1,-41%[9.22 µM],/,3%,2%[10 µM],5%,/
O=C(Nc1cccc2nsnc12)c1ccc(-c2ccc(Br)cc2)o1,-10%,/,8%,-14%,-1%,22%
N=c1sccn1CC(=O)Nc1ccc(Cl)cc1[N+](=O)[O-],3%[9.22 µM],/,9%,27%[10 µM],4%,28µM*
CCCOc1ccc(C(=O)Nc2cc(-c3nn4c(C)nnc4s3)ccc2C)cc1,?,1.3µM*,1%,-2%,0%,-6%
CC1(C)CC(N2CCN(c3ccccc3)CC2)=CC(=[N+]2CCCC2)C1,4µM*,/,-2%,-36%[10 µM],-5%,4%
CC(C)C(=O)NC(=O)[C@@H]1CCCN1C(=O)/C=C/c1ccccc1,5%,-5%,10%,/,-2%[2.36 µM],2%
O=C(c1cc2nc(-c3cccs3)cc(C(F)(F)F)n2n1)N1CCCc2ccccc21,-6%,14µM*,?,-9%,-1%,-13%
COC(=O)c1c(NC(=O)CC2SC(N)=NC2=O)sc2c1CCC(C)C2 (centres undefined),12%,-2%,-9%,16%[10 µM],8%,13µM*
COc1ccccc1CNCC(O)Cn1c2ccccc2c2ccccc21 (centres undefined),-3%,4%,9%,17%[0.074 µM],-18%,?
COc1cc(NS(=O)(=O)c2ccc(F)cc2)c(OC)cc1NC(C)=O,15%,-13%,-9%,5%,0%,7.9µM*
Cn1ccnc1SCC(=O)c1ccc(Br)cc1,32%,?,-2%,-20%,-8%,3.5µM*
N#CC1=C(SCC(=O)NCc2ccccc2)NC(=O)CC1c1ccco1 (centres undefined),21%,-10%,3%,22%[10 µM],-3%,8.9µM*
c1cncc(-c2nn3cnnc3s2)c1,?,1%,-1%,2%[0.074 µM],22%,11%
N#Cc1ccc(-c2ccc(F)cc2)nc1SCC(=O)Nc1sc2c(c1C#N)CCC2,-5%,?,12%,-23%,4%,25µM*
CCC(C)C(=O)NCCc1ccc(S(N)(=O)=O)cc1 (centres undefined),18%,-5%,-2%,6%[10 µM],-5%,11%
Cc1cccc(-c2nnc(SCc3nc4ccccc4[nH]3)n2Cc2ccco2)c1,-2%,/,3%,6%,-10%,16%
Oc1ccccc1/C=N/NC(=S)NC1CC2CC1C1C=CCC21 (centres undefined),0%[9.22 µM],/,16µM*,0%[10 µM],-23%,-12%
CCN(CC)c1ccc(/C=C/C(=O)C2C(=O)C=C(C)OC2=O)cc1 (centres undefined),?,/,?,-106%,-4%,18µM*
CCC1=C(OC(=O)N(CC)CC)N2C(=O)OC(=NCC(=O)OC)[C@]2(Cc2ccccc2)[C@H]2C1=CC[C@H]1C(=O)N(CC(=O)OC)C(=O)[C@H]12,-9%[9.22 µM],-13%,?,-7%,1%,?
O=C(c1ccc2nc(-c3ccco3)c(-c3ccco3)nc2c1)N1CCN(c2ccccc2)CC1,?,?,?,-5%[0.074 µM],?,8.9µM*
O=C(COC(=O)Cc1n[nH]c(=O)c2ccccc12)Nc1cccc(C(F)(F)F)c1,3%,/,-6%,-26%,14%,-6%
Cc1ccc(NC(=O)CSc2nnc(-c3ccccn3)n2C)cc1,2.8µM*,0%,-3%,-16%,-3%,-1%
O=C(Nc1cc(S(=O)(=O)N2CCOCC2)ccc1N1CCCC1)c1cc(=O)[nH]c2ccccc12,-12%[9.22 µM],/,?,3%[10 µM],17%,/
CC(C)C(OC(=O)/C=C/c1ccc2c(c1)OCO2)C(=O)NC(N)=O (centres undefined),18%,/,?,-38%,1%,?
SMILES,HttQ103 aggreg,HPGD block,KDM4E inh,HTT cytoprotect,CBFb-RUNX1 inh,ALDH1A1 inh
Cc1cc(SCC(=O)c2ccccc2)nc2ccccc12,/,-25%,/,-12%[10 µM],/,-5%[13.5 µM]
Cc1cc(CNC(=O)[C@H](C)[C@H]2C[C@]2(C)[C@H](NC(=O)OCc2ccccc2)c2ccccc2)nn1C,/,-9%,1%,-42%,-13%,4µM*
CC1Cc2ccccc2N1C(=O)c1ccc(N2CCCC2)c([N+](=O)[O-])c1 (centres undefined),-3%,-20%,5%,16%[1.9 µM],-3%,13µM*
COc1cc(NC(=O)c2csc(N)n2)cc(C(=O)Nc2cccc(C(F)(F)F)c2)c1,?,/,-27%,-40%[10 µM],-4%,/
O=S(=O)(c1cccc(C(F)(F)F)c1)N1CCN(C(=S)NCc2ccco2)CC1,?,-8%,6%,?,-2%,-4%
COCC(=O)Nc1cc(C(=O)Nc2ccccc2)ccc1Cl,-18%[9.22 µM],/,2%,-4%[10 µM],6%,3%
CCOc1ccc2nc(NC(=O)c3cnc(C)cn3)sc2c1,-31%,-6%,2%,-18%[10 µM],-8%,8%
Cc1ccsc1/C=N/Nc1nc(=O)[nH]nc1C,-27%,/,-21%,-6%[1.9 µM],?,6%
NC(=S)NNC(N)=S,/,?,/,-10%,16%[21.7 µM],?
Cc1ccc(-c2cc(C(F)(F)F)n3ncc(C(=O)N4CCN(C)CC4)c3n2)cc1,?,?,5%,-18%[10 µM],-9%,?
COc1ccccc1CNC(=O)CN1C(=O)CSc2ccc(S(=O)(=O)N3CCCC3)cc21,-3%,/,6%,5%,-2%,-8%
CO/N=C(\c1nonc1N)N1CCN(c2ccc([N+](=O)[O-])cc2Cl)CC1,-15%,-22%,-2%,-18%,5%,?
COc1ncnc2c1oc1nc(CC(C)C)c3c(c12)CCCC3,-15%,-7%,-2%,-24%[0.074 µM],-1%,14µM*
Cn1c(=O)c(-c2cccs2)nc2cnc(N3CCOCC3)nc21,/,/,/,-36%,/,3%
O=C(Nc1nccs1)c1ccc(S(=O)(=O)N2CCOCC2)cc1,6%[9.22 µM],/,-6%,16%[10 µM],5%,?
CC(C)=CCc1c(O)ccc2c1OC(c1ccc(O)c(O)c1)CC2=O (centres undefined),-3%[9.22 µM],/,?,-24%[10 µM],-20%,-16%
